Drawing on PubChem BioAssay (NCATS), this text covers max response, outcome and Potency for 39 compounds.

Records with an inconclusive call do not appear. Unmarked numbers belong to inactive results. Calls of active or inactive are those of the source. Calls come from the whole dose curve; as a rule, active = well fitted inhibition curve with a large enough effect; inconclusive = small, poorly fitted or top-dose-only effect; inactive = flat fitted curve, though single readings scatter.
% is set by controls: 0 for no effect and ±100 for the full control effect; potency is the fitted concentration of half-maximal effect.

In the assay the test system is CRL-7250. As to the kind of experiment: Cytotoxic Profiling of Annotated Libraries Using Quantitative High-Throughput Screening (AID 1296008). Note: nearly all actives have a fitted effect of over 60% in size. Conditions: Five cell lines viability, CellTiter-Glo ATP luminescence, 48-72 h; max response: active compounds read low. An outline of the steps: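 Cytotoxicity was measured as CellTiter-Glo ATP luminescence, read after 10 min at room temperature. Compound treatment of the cells lasted 48 or 72 hr at 37 degrees Celsius in a qHTS format.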
(ATP-based viability assays read luminescence as a measure of living cells.)
As to `NS(=O)(=O)c1ccc(N2N=C(c3ccccc3)CC2c2ccccc2)cc1` (centres undefined), the max response was -0.316%. `Cc1nc(N2CCN(C(=O)c3ccco3)CC2)c2c3c(sc2n1)CCCC3`: the max response is -5.8%. On to `CCC(C)c1ccc(NC(=O)Cn2cnc3c2c(=O)n(C)c(=O)n3C)cc1` (centres undefined), for which the max response was -7.14%. With `Cn1ncnc1[C@@H]1c2n[nH]c(=O)c3cc(F)cc(c23)N[C@H]1c1ccc(F)cc1`, the max response was -10.4%.

Consider `COC(=O)CC[C@@H](C)C1CCC2C3CCC4C[C@H](OC(C)=O)CCC4(C)C3C[C@H](O)C21C` (some centres undefined), for which the max response was -0.684%.

Take `O=C(c1ccc(F)cc1)N1CCCC(c2nc(-c3ccc(F)cc3)no2)C1` (centres undefined): the max response is -19.5%. Turning to `Cc1cn2c(n1)Cc1ccc(Cl)cc1C(c1ccc(N)cc1)=N2`, the max response was -3.82%. For the compound `C[C@@H]1O[C@@H](O[C@H]2[C@H](OC(=O)[C@]34CCC(C)(C)C[C@H]3C3=CCC5[C@@]6(C)C[C@H](O)[C@H](O[C@@H]7O[C@H](C(=O)O)[C@@H](O)[C@H](O)[C@H]7O)[C@@](C)(CO)C6[C@H](O)C[C@@]5(C)[C@]3(C)C[C@H]4O)O[C@@H](CO)[C@@H]2O)[C@H](O)[C@H](O)[C@H]1O[C@@H]1OC[C@@H](O)[C@H](O[C@H]2OC[C@](O)(CO)[C@H]2O)[C@H]1O` (some centres undefined), the outcome was inactive. The same measure, in the same setting: the same measure for `CCc1c(Cl)c(O)c(Cl)c(O)c1C(=O)O[C@H]1[C@H](O)[C@H](OC)[C@H](OC/C2=C\C=C\C[C@H](O)/C(C)=C\[C@H](CC)[C@@H](O[C@@H]3OC(C)(C)[C@@H](OC(=O)C(C)C)[C@H](O)[C@@H]3O)/C(C)=C/C(C)=C/C[C@@H]([C@@H](C)O)OC2=O)O[C@@H]1C`: “inactive”.

In the case of `C/C=C/C=C/C=C/C(=O)O[C@@H]1C=C(CO)C(O)(C(=O)OC)[C@@]2(C)CCCC(C)(C)C12` (some centres undefined), the max response is -4.29%.

Regarding `COCCCNC(=O)c1ccc(Cn2c(=O)c3ccccc3n(Cc3ccc(C(C)C)cc3)c2=O)cc1`, the max response is -3.32%. Regarding `C=CC(C)(O)CC/C=C(\C)C(=O)OC1C(O)C(CO)OC(OC(=O)C23CCC(C)(C)CC2C2=CCC4C5(C)CCC(OC6OC(COC7OCC(OC(C)=O)C(O)C7OC7OC(COC(C)=O)C(O)C(O)C7OC(C)=O)C(O)C(O)C6OC6OCC(O)C(O)C6O)C(C)(C)C5CCC4(C)C2(C)C(O)C3O)C1OC1OCC(OC2OCC(O)C(OC3OCC(O)C(O)C3O)C2O)C(O)C1O` (centres undefined), the Potency was 891 nM (active). On to `C[C@@H]1O[C@@H](O[C@H]2[C@H](O[C@H]3CC[C@@]4(C)C(CC[C@]5(C)C4C=C[C@]46OC[C@@]7(CCC(C)(C)C[C@H]74)[C@@H](O[C@@H]4O[C@@H](C)[C@H](O)[C@@H](O)[C@H]4O)C[C@]65C)[C@]3(C)CO)O[C@H](CO)[C@@H](O)[C@@H]2O[C@@H]2O[C@H](CO)[C@@H](O)[C@H](O)[C@H]2O)[C@H](O)[C@H](O)[C@H]1O` (some centres undefined), for which the max response is -7.16%. On the same count and under the same terms, the figure for `O=C(Nc1ccc(N2C(=O)[C@@H]3[C@H](C2=O)[C@@H]2C=C[C@H]3C2)c(Cl)c1)c1ccccn1` is -25.2%; for `Cc1c(C2=CCN(C(=O)N(C)C(C)C)CC2)nnn1-c1cccnc1F` it is -2.94%. The same measure, in the same setting: the figure for `CNC(=O)c1ccc2c(c1)CCO[C@H]2CCN1CCN(c2ccc(OC)cc2)CC1` is 1.26%. In the case of `CCCc1cc(C)n(C)c(=O)c1CN(C)C(=O)c1cc(-c2ccc(N3CCN(C(C)C)CC3)nc2)cc2c1cnn2C(C)C`, the max response is -1.11%.

On to `Cn1c(SCC(=O)N2CCC[C@H]2C(=O)Nc2ccccc2-c2ccccc2)nc2ccccc21`, for which the compound was classed as inactive. On to `COc1cc(/C=N\NC(=O)c2ccc3c(c2)OCO3)ccc1OCc1ccccc1`, for which the max response is 3.71%. For `CC(=O)OC1C(OC(=O)c2ccccc2)C2C(C)(C)CCC(OC(C)=O)C2(C)C23CCC(C)(C2)C(=O)CC13` (centres undefined), the result was inactive. Consider `CC1(CO)CC(O)[C@]2(C(=O)O)CCC34CC3(C=CC3[C@]5(C)C(CC[C@]34C)C(C)(CO)[C@@H](O)[C@H](O)[C@@H]5O)C2C1` (some centres undefined), for which the max response was -11.7%. In the case of `Cc1ccc(S(=O)(=O)NCc2ccc(C(=O)NCCN(Cc3ccccc3)C(C)C)cc2)cc1`, the max response is -10.1%. Take `CC(=O)O[C@H]1C[C@@](O)(C(C)C)[C@@H]2[C@@H](OC(=O)c3ccc(O)cc3)CC(C)=CC[C@@]12C`: the max response was 3.65%. `C=CCCN1CCC2(CC1)CN(C(=O)c1c(F)cccc1F)c1ccc(Cl)cc12`: the compound was classed as inactive.

Take `C[C@@H]1CC[C@]2(C(=O)O)CC[C@]3(C)C(=CCC4[C@@]5(C)CC[C@H](O)[C@](C)(C(=O)O)C5CC[C@]43C)C2[C@]1(C)O` (some centres undefined): the max response was -2.08%. Still for that read-out and setting: the same measure for `O=C(c1ccccn1)N(Cc1cccs1)C1(C(=O)NC2CCCCC2)CCCCC1`: -5.83%; for `NS(=O)(=O)c1ccc(N2CCN(CC[C@@H]3OCCc4ccccc43)CC2)cc1`: -8.79%; for `C=CC(C)(O)CC[C@@H]1[C@@]2(C)CCCC(C)(C)C2CC[C@@]1(C)O` (some centres undefined): -17.3%. `C[C@@H]1O[C@@H](O[C@H]2CC[C@@]3(C)C(CC[C@]4(C)C3CC=C3[C@@H]5CC(C)(C)CC[C@]5(C(=O)O[C@@H]5O[C@H](CO)[C@@H](O)[C@H](O)[C@H]5O)CC[C@]34C)[C@]2(C)CO)[C@H](O)[C@H](O[C@@H]2O[C@H](CO)[C@@H](O)[C@H](O)[C@H]2O)[C@H]1O` (some centres undefined): the max response is 1.26%. As to `CC(C)=CCCC1(C)C2CCC1(C)C(O)C2` (centres undefined), the max response is -2.07%. The same measure, in the same setting: the figure for `COCC(c1ccc(C(F)(F)F)cc1)N1CCN(C2(C)CCN(C(=O)c3c(C)ncnc3C)CC2)CC1C` (centres undefined) is 4.87%; for `C=C[C@H](/C=C\c1ccc(O)cc1)c1ccc(O)cc1` it is -3.27%. Regarding `CCOc1ccc(-n2c([C@@H](C)N(Cc3cccnc3)C(=O)Cc3ccc(OC(F)(F)F)cc3)nc3ncccc3c2=O)cc1`, the max response was 0.299%.

Regarding `CC(O)(C(=O)C1CC1(CO)COC1OC(CO)C(O)C(O)C1O)C1C(O)CC2C3CC=C4CC(O)CC(O)C4(C)C3C(O)CC21C` (centres undefined), the Potency was 432 nM (active). As for `C=CC(C)(O)CC/C=C(/C)COC(=O)C(C)C1CCC(C)(C=C)O1` (centres undefined), the max response is -27%. In the case of `COc1cc(NC(=O)c2cc(C3CC3)on2)c(OC)cc1Cl`, the max response is -0.243%. With `CC(=O)O[C@@H]1CC2C(/C=C(\C)C(=O)[C@@]3(O)C[C@@H](C)[C@H](OC(=O)c4ccccc4)C3/C=C/1C)C2(C)C` (some centres undefined), the call was inactive. For the compound `CCC/C=C\C=C/CCc1cc(O)c([C@@H]2O[C@H](CO)[C@@H](O)[C@H](O)[C@H]2O)c(O)c1C(=O)OC`, the max response was -29.4%. Consider `Nc1nc2c(s1)CCN(Cc1ccc(Cl)cc1)CC2`, for which the compound was classed as inactive.
